Consider 40 molecules from PubChem BioAssay (Tox21).

“And” between values parts separate entries of the source, which are not always exact repeats. Identical values can stand only once. Records with an inconclusive call do not appear. Where a call stands in place of a potency, no number is given. More than one record can exist for a structure, and the calls need not agree. The source made the active and inactive calls. Calls follow the shape of the dose curve; as a rule, active = well fitted activation curve with a large enough effect in the repeat runs; inconclusive = weak or mixed curves; inactive = no such curve, though single readings can be large or run the other way.
Potency is read from the fitted curve at half-maximal effect.

Chain of Aryl hydrocarbon receptor (Homo sapiens) (P35869 whole entry, looked up): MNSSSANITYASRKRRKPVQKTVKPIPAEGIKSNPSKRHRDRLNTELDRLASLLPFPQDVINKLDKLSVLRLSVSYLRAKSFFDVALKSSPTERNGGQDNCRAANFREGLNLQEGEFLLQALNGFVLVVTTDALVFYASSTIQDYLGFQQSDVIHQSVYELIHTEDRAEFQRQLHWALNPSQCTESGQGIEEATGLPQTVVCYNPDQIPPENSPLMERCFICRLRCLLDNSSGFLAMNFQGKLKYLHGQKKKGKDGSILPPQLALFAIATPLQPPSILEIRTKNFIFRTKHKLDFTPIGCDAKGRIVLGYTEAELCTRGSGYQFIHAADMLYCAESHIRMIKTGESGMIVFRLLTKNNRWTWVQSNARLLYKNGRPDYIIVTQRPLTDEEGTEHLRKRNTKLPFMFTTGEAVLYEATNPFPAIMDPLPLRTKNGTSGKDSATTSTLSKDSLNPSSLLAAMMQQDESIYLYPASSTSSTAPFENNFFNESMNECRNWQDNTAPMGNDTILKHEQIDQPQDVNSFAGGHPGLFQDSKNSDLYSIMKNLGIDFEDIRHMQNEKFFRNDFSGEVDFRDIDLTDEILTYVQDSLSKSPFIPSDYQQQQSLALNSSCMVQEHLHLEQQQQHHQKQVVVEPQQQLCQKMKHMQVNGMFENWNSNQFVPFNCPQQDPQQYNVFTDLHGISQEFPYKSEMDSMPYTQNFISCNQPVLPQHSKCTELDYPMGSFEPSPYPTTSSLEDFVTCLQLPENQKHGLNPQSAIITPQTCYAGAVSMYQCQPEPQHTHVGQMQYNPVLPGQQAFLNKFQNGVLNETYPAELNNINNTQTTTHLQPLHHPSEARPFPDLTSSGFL

This test has as its target Aryl hydrocarbon receptor (Homo sapiens) (UniProt P35869). Nature of the test: qHTS assay to identify small molecule that activate the aryl hydrocarbon receptor (AhR) signaling pathway (AID 743085). Also: nearly all actives have a fitted effect of over 15% in size.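 As to activation: HG2L7.5c1 human HepG2 liver cells with stably integrated DRE-driven firefly reporter.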 The note with it: HepG2 AhR-luc (HG2L7.5c1), luciferase, 24 h; series mostly up to 70.3 µM; activation: at the top concentration. An excerpt:
U.S. Tox21 Program National Center for Advancing Translational Sciences [NCATS] NIH Chemical Genomics Center [NCGC] U.S. Environmental Protection Agency [EPA] National Institutes of Environmental Health Sciences [NIEHS] National Toxicology Program [NTP] U.S. Food and Drug Administration [FDA] Tox21 Assay overview: The Aryl hydrocarbon Receptor (AhR), a member of the family of basic helix-loop-helix transcription factors, is crucial to adaptive responses to environmental changes. AhR mediates cellular responses to environmental pollutants such as aromatic hydrocarbons through induction of phase I and II enzymes but also interacts with other nuclear receptor signaling pathways. A cell based HepG2-AhR-luc assay (HG2L7.5c1 cell line, developed by Dr. Michael S. Denison, University of California at Davis, was used to assess the activation of AhR. HepG2 (human hepatocellular carcinoma) cells were stably transfected with an Ah receptor-responsive firefly luciferase reporter gene plasmid containing 20 dioxin responsive elements and luciferase reporter gene. Increased luciferase activity can be used to identify the compounds that induce AhR activation.
Tox21 Assay Protocol Summary: 4000 cells in 5 uL/well were dispensed into white wall/solid bottom 1536-well plates using a Multidrop Combi (Thermo Fisher Scientific Inc., Waltham, MA) dispenser. After the assay plates were incubated at 37C for 5 h, 23 nL of compound or DMSO vehicle was transferred to the assay plates by a pintool station (Kalypsys, San Diego, CA). The plates were incubated at 37C for 24 hr. After 1 ul/well of CellTiter-Fluor reagent (Promega, Madison, WI) was added into the assay plates using a Flying Reagent Dispenser (FRD) (Aurora Discovery, CA), the assay plates were incubated at 37C for 30 min. The fluorescence intensity in the plates was measured using a ViewLux plate reader (PerkinElmer, Shelton, CT), followed by the addition of 4 uL of ONE-Glo Luciferase Assay reagent (Promega) using an FRD (Aurora Discovery). After the assay plates were incubated at room temperature for 30 min, luminescence intensity was measured using a ViewLux plate reader (Perkin Elmer).
For the molecule `CCCCC/C=C/C=C/C=O`, the Potency entry was “inactive”.

Consider `CC(C)(C)NC(=O)[C@H]1CC[C@H]2[C@@H]3CC[C@H]4NC(=O)C=C[C@]4(C)[C@H]3CC[C@]12C`, for which the Potency entry was “inactive”.

On to `Cn1cnc([N+](=O)[O-])c1Sc1ncnc2nc[nH]c12`, for which the Potency result is “inactive and 19.2 µM (active)”.

Turning to `Nc1ccccc1N`, the Potency is 27.9 µM (active) and 19.8 µM (active).

Take `CC(C(=O)O)c1cccc(C(=O)c2ccccc2)c1` (stereo not given): the Potency entry was “inactive”.

On to `Cc1[nH]c(=O)c(C#N)cc1-c1ccncc1`, for which the “activation” value is -4.03% (inactive).

Take `Cc1ncc[nH]1`: the Potency result is “inactive and 48.5 µM (active)”.

In the case of `CC(C)=CCC/C(C)=C\CO`, the Potency entry is “inactive”.

Turning to `O=C(OCc1ccccc1)c1ccccc1O`, the Potency entry is “inactive”.

As to `CC(C)OC=O`, the Potency entry is “inactive”.

As to `C=C(C)C(=O)OCCOC(=O)C(=C)C`, the Potency result was “inactive”.

As to `Nc1ncnc2nc[nH]c12`, the Potency entry is “inactive”.

Consider `CC(=O)c1ccccn1`, for which the Potency entry is “inactive”.

On to `C#C[C@]1(O)CC[C@H]2[C@@H]3CCc4cc(OC)ccc4[C@H]3CC[C@@]21C`, for which the Potency entry is “inactive”.

For the molecule `COc1ccc(C(=O)CC(=O)c2ccc(C(C)(C)C)cc2)cc1`, the Potency result was “inactive”.

`CC1=CC2C3CC(C=C3C)C2C1` (stereo not given): the “activation” value was 5.37% (inactive).

Turning to `NNc1ccc(C(=O)O)cc1`, the Potency entry was “inactive”.

Consider `CCCCC(CC)COP(=O)(OCC(CC)CCCC)OCC(CC)CCCC` (stereo not given), for which the Potency entry was “inactive”.

As for `CC(=O)O[C@]1(C(C)=O)CC[C@H]2[C@@H]3C=C(Cl)C4=CC(=O)[C@@H]5C[C@@H]5[C@]4(C)[C@H]3CC[C@@]21C`, the Potency result is “inactive”.

Regarding `Cc1cccc([N+](=O)[O-])c1C`, the “activation” value is -0.431% (inactive).

As for `CCC(C)CO` (stereo not given), the Potency entry was “inactive”.

Turning to `O=P(O)(O)O`, the Potency result is “inactive”.

As to `Cc1ccc(C(=O)c2cc(O)c(O)c([N+](=O)[O-])c2)cc1`, the “activation” value was 2.16% (inactive).

Regarding `OC1CCCCCCCCCCC1`, the Potency entry is “inactive”.

As for `O=c1oc(=O)c2cc3c(=O)oc(=O)c3cc12`, the Potency entry was “inactive”.

In the case of `O=C(/C=C/C=C/c1ccc2c(c1)OCO2)N1CCCCC1`, the Potency was 612 nM (active) and 2.17 µM (active).

Turning to `C[Si](C)(C)O[Si](C)(C)C`, the Potency result was “inactive”.

For `CCCCC(CC)COC(=O)c1ccc(N(C)C)cc1` (stereo not given), the Potency result is “inactive and 27.3 µM (active)”.

Consider `CC(CCC(=O)O)(c1ccc(O)cc1)c1ccc(O)cc1`, for which the Potency result is “inactive”.

With `CC(C)Oc1ccc2c(=O)c(-c3ccccc3)coc2c1`, the Potency was 2.11 µM (active) and 4.73 µM (active).

As for `CN1C(C(=O)Nc2ccccn2)=C(O)c2ccccc2S1(=O)=O`, the Potency result was “inactive and 24.6 µM (active)”.

Take `O=[N+]([O-])c1ccc2c(c1)Cc1ccccc1-2`: the Potency entry was “inactive and 61.1 µM (active)”.

For `CNCCCC12CCC(c3ccccc31)c1ccccc12`, the Potency result is “inactive”.

Turning to `CC(=O)Oc1ccccc1C(=O)Nc1ncc([N+](=O)[O-])s1`, the Potency is 10.6 µM (active) and inactive.

For the molecule `O=C(O)c1ccccc1Nc1cccc(C(F)(F)F)c1`, the Potency entry is “inactive”.

Consider `OCCO`, for which the Potency entry is “inactive”.

For `CCCCOCCOCCO`, the Potency result is “inactive”.

For the molecule `COc1cccc2c1C(=O)c1c(O)c3c(c(O)c1C2=O)C[C@@](O)(C(=O)CO)C[C@@H]3O[C@H]1C[C@H](N)[C@H](O)[C@H](C)O1`, the Potency result is “inactive”.

In the case of `COc1c(Cl)c(Cl)c(Cl)c(Cl)c1Cl`, the “activation” value is 3.95% (inactive).

For the molecule `OC(CCl)CCl`, the Potency entry is “inactive”.
